Structures are written as SMILES. Records with an inconclusive call do not appear. Entries that show only a call come without a potency. The source made the active and inactive calls. The call rests on the fitted dose curve; in most records, active means well fitted cell-killing curve with a large enough effect; inconclusive means small, poorly fitted or top-dose-only effect; inactive means no such curve, though single readings can be large or run the other way.
Potency means the concentration at half of the fitted maximal effect.

The nature of one assay: qHTS of pediatric cancer cell lines to identify multiple opportunities for drug repurposing: Primary screen for SJ-GBM2 cells (AID 1347091). As to conditions: SJ-GBM2 viability, CellTiter-Glo luminescence, 48 h; series mostly up to 46 µM. The essentials: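 Viability measured as metabolically active cells via CellTiter-Glo luminescence following 48 hours of compound exposure, 11-point dilutions in confirmatory testing. 500-1,000 cells/well plated 5 hours before dosing; controls were DMSO and 2.3 µM bortezomib.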
With `CC1CCCCN1CCCOC(=O)c1ccc(OC2CCCCC2)cc1` (stereo not given), the Potency entry is “inactive”.
Same read-out and setting: under `Nc1nc2ccccc2n1Cc1ccc(F)cc1` stands “inactive”; under `CCOC(=O)C(=O)c1csc(NC=O)n1`, “inactive”; under `CCCC(=O)OCOC(=O)C1=C(C)NC(C)=C(C(=O)OC)C1c1cccc(Cl)c1Cl` (stereo not given), “inactive”.
`CCOC(=O)N1CCC(Nc2ccc(Cl)cc2N)CC1`: the Potency result is “inactive”.
Still for that read-out and setting: under `CN(C)CCOC1=Cc2ccccc2Sc2ccc(Cl)cc21` stands “inactive”; under `CCCCCOc1ccccc1/C(=C\SC)n1ccnc1`, “inactive”.
The same measure, in the same setting: under `Fc1ccc(C(c2ccc(F)cc2)N2CCNCC2)cc1` stands “inactive”.
Same read-out and setting: under `O=C(O)Cn1c(=O)n(Cc2ccc(Br)cc2F)c(=O)c2ccc(Cl)cc21` stands “inactive”; under `CC(C)(C)c1nnc(NS(=O)(=O)c2ccccc2)s1`, “inactive”; under `Cc1onc(-c2ccccc2)c1C(=O)Cl`, “inactive”.
On to `Nc1nc(=O)n([C@@H]2O[C@H](CO)[C@@H](O)[C@@H]2F)cc1I`, for which the Potency result is “inactive”.
With `O=C(CCCl)NCc1ccccc1`, the Potency entry was “inactive”.
On the same count and under the same terms, under `Cc1ccc(C(C)OC(=O)C2(C)CCC(C(=O)O)C2(C)C)cc1` (stereo not given) stands “inactive”; under `C[C@H]1C[C@H](O)c2ccsc2S1(=O)=O`, “inactive”; under `Nc1cccc2c(N)cccc12`, “inactive”.
Still for that read-out and setting: under `CCCCCCCCCCCCCCCCCCN(C)C` stands “inactive”; under `CC(COc1ccccc1)NN` (stereo not given), “inactive”.
On the same count and under the same terms, under `CC(C)(C)c1ccc(O)c(O)c1` stands 30.6 µM (active).
As for `Oc1cccc2[nH]ccc12`, the Potency result is “inactive”.
On the same count and under the same terms, under `CCOc1ccccc1OCC1CNCCO1` (stereo not given) stands “inactive”; under `C1N2CN3CN1CN(C2)C3`, “inactive”; under `CCOC(=O)C(O)c1ccccc1` (stereo not given), “inactive”.
On the same count and under the same terms, under `O=C1Nc2cc(Cl)ccc2Oc2ccccc21` stands “inactive”; under `CCOC(=O)O[C@]1(C(=O)OCCl)CC[C@H]2[C@@H]3CCC4=CC(=O)C=C[C@]4(C)[C@H]3[C@@H](O)C[C@@]21C`, “inactive”.
Same read-out and setting: under `NC(=O)COCCN1CCN(C(c2ccccc2)c2ccc(Cl)cc2)CC1` (stereo not given) stands “inactive”.
On to `CCOC(=O)Oc1ccc(CCNC(=O)[C@H](CCSC)NC(C)=O)cc1OC(=O)OCC`, for which the Potency entry was “inactive”.
The same measure, in the same setting: under `CN1N=C(C(N)=O)CCC1=O` stands “inactive”.
On to `CCCc1c2oc(C(=O)O)cc(=O)c2cc2c(=O)cc(C(=O)O)n(CC)c12`, for which the Potency entry was “inactive”.
Still for that read-out and setting: under `O=C(O)[C@H](O)[C@@H](O)[C@H](O[C@@H]1O[C@H](CO)[C@H](O)[C@H](O)[C@H]1O)[C@H](O)CO` stands “inactive”.
Regarding `CC1(C)OC(=O)Nc2ccc(Br)cc21`, the Potency entry was “inactive”.
Still for that read-out and setting: under `CC(C)(C)C(=O)OCOC(=O)C1N2C(=O)CC2S(=O)(=O)C1(C)C` (stereo not given) stands “inactive”; under `O=C(NN1CCCC1)NS(=O)(=O)c1ccc(Cl)cc1`, “inactive”; under `Nc1ncnc2nc[nH]c12`, “inactive”.
Same read-out and setting: under `Cc1ccc(C(=O)C(=O)O)cc1C` stands “inactive”.

Another assay can be described thus: qHTS of pediatric cancer cell lines to identify multiple opportunities for drug repurposing: Primary screen for A673 cells (AID 1347092). Further: nearly all actives have a fitted effect of over 45% in size. As to conditions: A673 Ewing sarcoma viability, CellTiter-Glo ATP luminescence, 48 h; series mostly up to 46 µM. Summed up:
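A673 cells (500-1,000 cells/well in growth media) were pre-incubated 5 h at 37 degrees C, then exposed to compounds for 48 h. Viability was read as CellTiter-Glo luminescence; concentration-response curves came directly from the primary screen.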
On the technique in general: qHTS replaces the single test concentration by a dilution series.
Take `CC(C)=CCNc1ncnc2c1ncn2[C@@H]1O[C@H](CO)[C@@H](O)[C@H]1O`: the Potency was 2.66 µM (active).
Same read-out and setting: under `CCOC(=O)C(=O)c1csc(NC=O)n1` stands “inactive”.
The same measure, in the same setting: under `CCCC(=O)OCOC(=O)C1=C(C)NC(C)=C(C(=O)OC)C1c1cccc(Cl)c1Cl` (stereo not given) stands “inactive”.
The same measure, in the same setting: under `CCCCCOc1ccccc1/C(=C\SC)n1ccnc1` stands 26.6 µM (active); under `Fc1ccc(C(c2ccc(F)cc2)N2CCNCC2)cc1`, “inactive”; under `O=C(O)Cn1c(=O)n(Cc2ccc(Br)cc2F)c(=O)c2ccc(Cl)cc21`, “inactive”.
On to `CC(C)(C)c1nnc(NS(=O)(=O)c2ccccc2)s1`, for which the Potency result is “inactive”.
`Cc1onc(-c2ccccc2)c1C(=O)Cl`: the Potency result is “inactive”.
Still for that read-out and setting: under `O=C(CCCl)NCc1ccccc1` stands “inactive”; under `Cc1ccc(C(C)OC(=O)C2(C)CCC(C(=O)O)C2(C)C)cc1` (stereo not given), “inactive”; under `CCN1CCN(c2cc(-c3ccc(F)cc3)c3c(n2)CCCCCC3)CC1`, “inactive”.
With `Nc1cccc2c(N)cccc12`, the Potency is 24.3 µM (active).
For `O=C(Nc1ccc(S(=O)(=O)N2CCOCC2)cc1)c1cc(Cl)ccc1NS(=O)(=O)c1ccc(Cl)s1`, the Potency result is “inactive”.
On the same count and under the same terms, under `CC(C)(C)c1ccc(O)c(O)c1` stands 15.4 µM (active); under `Oc1cccc2[nH]ccc12`, “inactive”.
Same read-out and setting: under `CCOc1ccccc1OCC1CNCCO1` (stereo not given) stands “inactive”; under `C1N2CN3CN1CN(C2)C3`, “inactive”.
Still for that read-out and setting: under `CCOC(=O)C(O)c1ccccc1` (stereo not given) stands “inactive”.
Take `O=C1Nc2cc(Cl)ccc2Oc2ccccc21`: the Potency result is “inactive”.
On the same count and under the same terms, under `CCOC(=O)O[C@]1(C(=O)OCCl)CC[C@H]2[C@@H]3CCC4=CC(=O)C=C[C@]4(C)[C@H]3[C@@H](O)C[C@@]21C` stands “inactive”.
On the same count and under the same terms, under `NC(=O)COCCN1CCN(C(c2ccccc2)c2ccc(Cl)cc2)CC1` (stereo not given) stands “inactive”.
Same read-out and setting: under `CCOC(=O)Oc1ccc(CCNC(=O)[C@H](CCSC)NC(C)=O)cc1OC(=O)OCC` stands “inactive”; under `CN1N=C(C(N)=O)CCC1=O`, “inactive”.
For the compound `CCCC(=O)c1cc(O)c(O)cc1O`, the Potency was 12.2 µM (active).
The same measure, in the same setting: under `CCCc1c2oc(C(=O)O)cc(=O)c2cc2c(=O)cc(C(=O)O)n(CC)c12` stands “inactive”; under `O=C(O)[C@H](O)[C@@H](O)[C@H](O[C@@H]1O[C@H](CO)[C@H](O)[C@H](O)[C@H]1O)[C@H](O)CO`, “inactive”.
Same read-out and setting: under `CC1(C)OC(=O)Nc2ccc(Br)cc21` stands “inactive”.
On the same count and under the same terms, under `O=C(NN1CCCC1)NS(=O)(=O)c1ccc(Cl)cc1` stands “inactive”; under `Nc1ncnc2nc[nH]c12`, “inactive”; under `Cc1ccc(C(=O)C(=O)O)cc1C`, “inactive”.

The values are drawn from PubChem BioAssay (NCATS).
